# Experimental data reported in PubChem BioAssay (NCATS).
# Results filed as inconclusive are left out. Where a call stands in place of a potency, no number is given. Calls of active or inactive are those of the source. The call rests on the fitted dose curve; in most records, active means well fitted inhibition curve with a large enough effect; inconclusive means small, poorly fitted or top-dose-only effect; inactive means no such curve, though single readings can be large or run the other way.
# Tested on: Zika virus NS2B-NS3 protease (linked construct)
# Assay: Primary screen NINDS Rhodamine qHTS for Zika virus inhibitors (AID 1347160); further: nearly all actives have a fitted effect of over 55% in size
# Details: purified NS2B-NS3 protease, Rhodamine110 substrate fluorescence; series mostly up to 57.1 µM
# Summary of the method: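 Enzyme (25 nM, linked NS2B-NS3) was preincubated 15 min with compound in 10 mM Tris-HCl pH 8.0, 0.01% Tween 20. Rhodamine110 substrate (1.5 microM) was then added and fluorescence read at start and after 15 min.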
# Potency means the concentration at half of the fitted maximal effect.
row,Compound,Potency
1,CC(C)c1ccccc1OC(=O)NCCc1ccc2ccccc2c1,inactive
2,CCNC(=O)Nc1ccc(-c2nc3c(c(N4CCOCC4C)n2)CCN(C2COC2)C3)cc1 (configuration not stated),inactive
3,Cc1ccc(OC[C@H](O)[C@H](C)NC(C)C)c2c1CCC2,inactive
4,NC(=O)N1CCC(CC(=O)N2CCC(C3c4ncc(Br)cc4CCc4cc(Cl)cc(Br)c43)CC2)CC1 (configuration not stated),inactive
5,O=C(Nc1ncc([N+](=O)[O-])s1)c1ccccc1O,22.4 µM (active)
6,O=C1c2ccc(Nc3ccc(F)cc3F)cc2CCc2ccc(OCC(O)CO)cc21 (configuration not stated),inactive
7,COc1cc(O)c2c(c1)/C=C/C[C@H](O)[C@H](O)C(=O)/C=C\C[C@H](C)OC2=O,inactive
